From PubChem BioAssay AID1159580 (chemical genetic matrix, 2015)
“And” between values parts separate entries of the source, which are not always exact repeats. Equal entries are not always repeated. In all, about 5,500 compounds went through this assay and about 2,000 (36%) were called active. About 18% were inconclusive and are not listed. Rule as the data show it: active = normalized growth mostly below about 0.91 (no sharp cut-off); inconclusive = no clear call, values can overlap the other calls; inactive = mostly above about 0.92. The list shows a part of the results.

Assay: chemical genetic growth profiling, strain panel (AID 1159580);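 also: tested at 20 µM; growth read once vehicle control cultures reached saturation at 30 °C; 1 = growth at the plate median or of vehicle wells; lower values mean less growth of the strain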
Settings: growth OD

## CNc1ccccc1C(=O)O
S. cerevisiae deletion strains, locus YBR021W, strain FUR4, stronger effect = lower value
  normalized growth: 0.955 (inactive)
S. cerevisiae deletion strains, locus YBR229C, strain ROT2, stronger effect = lower value
  normalized growth: 1 (inactive)
S. cerevisiae deletion strains, locus YCL029C, strain bik1, stronger effect = lower value
  normalized growth: 1.01 (inactive)
S. cerevisiae deletion strains, locus YDL035C, strain GPR1, stronger effect = lower value
  normalized growth: 1.02 (inactive)
S. cerevisiae deletion strains, locus YDL074C, strain BRE1, stronger effect = lower value
  normalized growth: 1.03 (inactive)
S. cerevisiae deletion strains, locus YDL101C, strain DUN1, stronger effect = lower value
  normalized growth: 1.02 (inactive)
S. cerevisiae deletion strains, locus YDL185W, strain tfp1, stronger effect = lower value
  normalized growth: 1 (inactive)
S. cerevisiae deletion strains, locus YDL192W, strain arf1, stronger effect = lower value
  normalized growth: 0.996 (inactive)
S. cerevisiae deletion strains, locus YDR101C, strain arx1, stronger effect = lower value
  normalized growth: 1 (inactive)
S. cerevisiae deletion strains, locus YDR150W, strain NUM1, stronger effect = lower value
  normalized growth: 0.997 (inactive)
S. cerevisiae deletion strains, locus YDR162C, strain NBP2, stronger effect = lower value
  normalized growth: 1.05 (inactive)
S. cerevisiae deletion strains, locus YDR318W, strain mcm21, stronger effect = lower value
  normalized growth: 0.998 (inactive)
S. cerevisiae deletion strains, locus YDR388W, stronger effect = lower value
  normalized growth: 1 (inactive)
S. cerevisiae deletion strains, locus YDR502C, strain sam2, stronger effect = lower value
  normalized growth: 1.02 (inactive)
S. cerevisiae deletion strains, locus YEL061C, strain CIN8, stronger effect = lower value
  normalized growth: 1 (inactive)
S. cerevisiae deletion strains, locus YER110C, stronger effect = lower value
  normalized growth: 1.02 (inactive)
S. cerevisiae deletion strains, locus YER155C, strain BEM2, stronger effect = lower value
  normalized growth: 0.973 (inactive)
S. cerevisiae deletion strains, locus YER167W, strain BCK2, stronger effect = lower value
  normalized growth: 1 (inactive)
S. cerevisiae deletion strains, locus YGL078C, strain dbp3, stronger effect = lower value
  normalized growth: 0.981 (inactive)
S. cerevisiae deletion strains, locus YGL086W, strain mad1, stronger effect = lower value
  normalized growth: 0.989 (inactive)
S. cerevisiae deletion strains, locus YGL248W, strain PDE1, stronger effect = lower value
  normalized growth: 1.03 (inactive)
S. cerevisiae deletion strains, locus YGR135W, strain pre9, stronger effect = lower value
  normalized growth: 1 (inactive)
S. cerevisiae deletion strains, locus YGR229C, strain SMI1, stronger effect = lower value
  normalized growth: 1 (inactive)
S. cerevisiae deletion strains, locus YGR252W, strain gcn5, stronger effect = lower value
  normalized growth: 1.02 (inactive)
S. cerevisiae deletion strains, locus YHR030C, strain SLT2, stronger effect = lower value
  normalized growth: 1.01 (inactive) and 0.862 (inactive)
S. cerevisiae deletion strains, locus YHR079C, strain IRE1 (second series), stronger effect = lower value
  normalized growth: 0.986 (inactive)
S. cerevisiae deletion strains, locus YHR079C, strain IRE1, stronger effect = lower value
  normalized growth: 0.873 (inactive)
S. cerevisiae deletion strains, locus YHR094C, strain hxt1, stronger effect = lower value
  normalized growth: 1 (inactive)
S. cerevisiae deletion strains, locus YHR129C, strain ARP1, stronger effect = lower value
  normalized growth: 1.01 (inactive)
S. cerevisiae deletion strains, locus YHR200W, strain rpn10, stronger effect = lower value
  normalized growth: 1.01 (inactive)
S. cerevisiae deletion strains, locus YIL066C, strain RNR3, stronger effect = lower value
  normalized growth: 1.04 (inactive)
S. cerevisiae deletion strains, locus YIL073C, strain SPO22, stronger effect = lower value
  normalized growth: 1.09 (inactive)
S. cerevisiae deletion strains, locus YIL125W, strain kgd1, stronger effect = lower value
  normalized growth: 0.969 (inactive)
S. cerevisiae deletion strains, locus YIR030C, strain dcg1, stronger effect = lower value
  normalized growth: 1.01 (inactive)
S. cerevisiae deletion strains, locus YJL095W, strain BCK1, stronger effect = lower value
  normalized growth: 1.05 (inactive) and 0.875 (active)
S. cerevisiae deletion strains, locus YJL134W, strain LCB3, stronger effect = lower value
  normalized growth: 1 (inactive)
S. cerevisiae deletion strains, locus YJL168C, strain set2, stronger effect = lower value
  normalized growth: 0.996 (inactive)
S. cerevisiae deletion strains, locus YJL187C, strain SWE1 (second series), stronger effect = lower value
  normalized growth: 1.02 (inactive)
S. cerevisiae deletion strains, locus YJR043C, strain POL32, stronger effect = lower value
  normalized growth: 1.01 (inactive)
S. cerevisiae deletion strains, locus YJR066W, strain TOR1, stronger effect = lower value
  normalized growth: 0.842 (inactive)
S. cerevisiae deletion strains, locus YKL009W, strain mrt4, stronger effect = lower value
  normalized growth: 0.972 (inactive)
S. cerevisiae deletion strains, locus YKL068W, stronger effect = lower value
  normalized growth: 0.967 (inactive)
S. cerevisiae deletion strains, locus YKL085W, strain MDH1 (second series), stronger effect = lower value
  normalized growth: 0.985 (inactive)
S. cerevisiae deletion strains, locus YKL085W, strain MDH1, stronger effect = lower value
  normalized growth: 0.985 (inactive)
S. cerevisiae deletion strains, locus YKR001C, strain vps1, stronger effect = lower value
  normalized growth: 1 (inactive)
S. cerevisiae deletion strains, locus YLR039C, strain RIC1, stronger effect = lower value
  normalized growth: 1.03 (inactive)
S. cerevisiae deletion strains, locus YLR058C, strain SHM2, stronger effect = lower value
  normalized growth: 1.02 (inactive)
S. cerevisiae deletion strains, locus YLR102C, strain apc9, stronger effect = lower value
  normalized growth: 1 (inactive)
S. cerevisiae deletion strains, locus YLR113W, strain HOG1, stronger effect = lower value
  normalized growth: 0.78 (active)
S. cerevisiae deletion strains, locus YLR262C, strain YPT6, stronger effect = lower value
  normalized growth: 1.06 (inactive)
S. cerevisiae deletion strains, locus YLR268W, strain sec22, stronger effect = lower value
  normalized growth: 0.993 (inactive)
S. cerevisiae deletion strains, locus YLR330W, strain CHS5, stronger effect = lower value
  normalized growth: 1.02 (inactive)
S. cerevisiae deletion strains, locus YLR342W, strain FKS1 (second series), stronger effect = lower value
  normalized growth: 1.02 (inactive)
S. cerevisiae deletion strains, locus YLR371W, strain rom2, stronger effect = lower value
  normalized growth: 0.995 (inactive)
S. cerevisiae deletion strains, locus YLR418C, strain cdc73, stronger effect = lower value
  normalized growth: 1.08 (inactive)
S. cerevisiae deletion strains, locus YML016C, strain PPZ1, stronger effect = lower value
  normalized growth: 1.01 (inactive)
S. cerevisiae deletion strains, locus YML032C, strain rad52, stronger effect = lower value
  normalized growth: 1.02 (inactive)
S. cerevisiae deletion strains, locus YML124C, strain tub3, stronger effect = lower value
  normalized growth: 1.01 (inactive)
S. cerevisiae deletion strains, locus YMR078C, strain ctf18, stronger effect = lower value
  normalized growth: 1 (inactive)
S. cerevisiae deletion strains, locus YMR223W, strain ubp8, stronger effect = lower value
  normalized growth: 1.01 (inactive)
S. cerevisiae deletion strains, locus YMR263W, strain SAP30, stronger effect = lower value
  normalized growth: 1.02 (inactive)
S. cerevisiae deletion strains, locus YMR307W, strain GAS1, stronger effect = lower value
  normalized growth: 1.08 (inactive)
S. cerevisiae deletion strains, locus YNL067W, strain RPL9B, stronger effect = lower value
  normalized growth: 1.01 (inactive)
S. cerevisiae deletion strains, locus YNL183C, strain NPR1, stronger effect = lower value
  normalized growth: 0.822 (active)
S. cerevisiae deletion strains, locus YNL233W, strain BNI4, stronger effect = lower value
  normalized growth: 1.02 (inactive)
S. cerevisiae deletion strains, locus YNL250W, strain rad50, stronger effect = lower value
  normalized growth: 0.994 (inactive)
S. cerevisiae deletion strains, locus YNL271C, strain bni1, stronger effect = lower value
  normalized growth: 0.989 (inactive)
S. cerevisiae deletion strains, locus YNL298W, strain CLA4, stronger effect = lower value
  normalized growth: 1.01 (inactive)
S. cerevisiae deletion strains, locus YNL307C, strain MCK1, stronger effect = lower value
  normalized growth: 0.993 (inactive)
S. cerevisiae deletion strains, locus YNR052C, strain pop2, stronger effect = lower value
  normalized growth: 1 (inactive)
S. cerevisiae deletion strains, locus YOL012C, strain htz1
  normalized growth: 1.68 (inactive)
S. cerevisiae deletion strains, locus YOL147C, strain pex11, stronger effect = lower value
  normalized growth: 0.999 (inactive)
S. cerevisiae deletion strains, locus YOR061W, strain CKA2, stronger effect = lower value
  normalized growth: 1.01 (inactive)
S. cerevisiae deletion strains, locus YOR069W, strain VPS5, stronger effect = lower value
  normalized growth: 1.01 (inactive)
S. cerevisiae deletion strains, locus YOR136W, strain idh2, stronger effect = lower value
  normalized growth: 1.01 (inactive)
S. cerevisiae deletion strains, locus YOR144C, strain elg1, stronger effect = lower value
  normalized growth: 0.994 (inactive)
S. cerevisiae deletion strains, locus YOR184W, strain ser1, stronger effect = lower value
  normalized growth: 1.01 (inactive)
S. cerevisiae deletion strains, locus YOR231W, strain MKK1, stronger effect = lower value
  normalized growth: 0.884 (inactive)
S. cerevisiae deletion strains, locus YOR316C, strain cot1, stronger effect = lower value
  normalized growth: 1.01 (inactive)
S. cerevisiae deletion strains, locus YPL055C, strain LGE1, stronger effect = lower value
  normalized growth: 1.04 (inactive)
S. cerevisiae deletion strains, locus YPL241C, strain CIN2, stronger effect = lower value
  normalized growth: 0.999 (inactive)
S. cerevisiae deletion strains, locus YPL256C, strain CLN2, stronger effect = lower value
  normalized growth: 0.838 (inactive)
S. cerevisiae deletion strains, locus YPR119W, strain clb2, stronger effect = lower value
  normalized growth: 0.995 (inactive)
S. cerevisiae deletion strains, locus YPR141C, strain kar3, stronger effect = lower value
  normalized growth: 0.968 (inactive)
S. cerevisiae deletion strains, locus YPR163C, strain tif3, stronger effect = lower value
  normalized growth: 0.998 (inactive)
S. cerevisiae deletion strains, locus YPR167C, strain met16, stronger effect = lower value
  normalized growth: 1.02 (inactive)
S. cerevisiae deletion strains, strain wtn01, stronger effect = lower value
  normalized growth: 1.01 (inactive)
S. cerevisiae strains, strain wild type, stronger effect = lower value
  normalized growth: 1.01 (inactive)
